MazEF act = increases E. coli MazEF RNase cleavage of RNA | P0AE70 | FAM/BHQ RNA-DNA oligo cleavage fluorescence, 5 h | activation, % at 20 µM | 350,000 compounds, 0.32% hits; in the data active = activation above about 50%
Target sequence (P0AE70 whole entry, looked up): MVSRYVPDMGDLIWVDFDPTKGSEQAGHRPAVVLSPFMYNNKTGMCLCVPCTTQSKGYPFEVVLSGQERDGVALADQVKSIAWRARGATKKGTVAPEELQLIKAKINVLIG
BoNT A protease = blocks Botulinum neurotoxin A light chain protease; multiplex microsphere protease substrate cleavage, flow cytometry; inhibition, % at 10 µM; 360,000 compounds, 0.17% hits; also: plate controls were buffer without enzyme for full effect and enzyme alone for no effect
BoNT-F LC inh = inhibitors of Botulinum neurotoxin F light chain protease; Multiplex microsphere protease cleavage assay, flow cytometry; inhibition, % at 10 µM; 360,000 compounds, 0.22% hits; AID 588497; in the data active = inhibition above about 35%, passing the limit was not always enough; inconclusive = no clear call, values can overlap the other calls; also: plate controls were buffer without enzyme for full effect and enzyme alone for no effect
Autofluor counter = flagged as autofluorescent in microsphere protease counterscreen; compound autofluorescence counterscreen, microsphere flow cytometry; stronger effect = higher value; 360,000 compounds, 3.1% hits; fluorescence intensity (test concentration not listed); in the data active = fluorescence intensity above about 16000; inconclusive = no clear call, values can overlap the other calls
Anthrax LF inh2 = blocks Bacillus anthracis lethal factor protease; P15917; multiplex microsphere protease cleavage assay, LF; inhibition, % at 10 µM; 360,000 compounds, 0.12% hits; AID 588501; also: plate controls were buffer without enzyme for full effect and enzyme alone for no effect
BoNT-A LC CP1 = BoNT/A light chain protease inhibition. shares compounds with BoNT-F LC inh. inhibition, % at 10 µM. 720 compounds, 3% hits. multiplex microsphere protease assay, flow cytometry; in the data active = inhibition above about 32%
BoNTF LC inh 1 = blocks botulinum neurotoxin F light chain protease | shares compounds with BoNT-F LC inh | AID 602140 | multiplex microsphere protease cleavage assay, flow cytometry | 720 tested, under 10 active | inhibition, % at 10 µM; call rule not given here
Anthrax LF CP1 = inhibitors of Bacillus anthracis lethal factor protease; shares compounds with BoNT-F LC inh; multiplex microsphere protease cleavage assay, LF; inhibition, % at 10 µM; 720 tested, under 10 active; AID 602142; call rule not given here
* hit, by the source's call; ? = inconclusive; nt = no result given; + = active, no number. Compounds with a hit are over-represented: about 3.6% of the library has one in this group of screens. Rule as the data show it, unless noted: active = inhibition above about 30%; inconclusive = no clear call, values can overlap the other calls; inactive = below that.

SMILES | MazEF act | BoNT A protease | BoNT-F LC inh | Autofluor counter | Anthrax LF inh2 | BoNT-A LC CP1 | BoNTF LC inh 1 | Anthrax LF CP1
COc1cccc(-n2c(CCn3nc(C)c([N+](=O)[O-])c3C)n[nH]c2=S)c1 | -18.0 | -1.0 | -7.7 | 2079 | -1.1 | nt | nt | nt
Cc1cc2ccccc2c(=O)n1CC(=O)N1CCN(c2cccc(Cl)c2)CC1 | 10.7 | 0.1 | -5.3 | 2807 | -1.6 | nt | nt | nt
COc1cccc(-c2ncc3ccccn23)c1 | -1.6 | 5.4 | -3.6 | 3261 | 11.0 | 1.8 | -1.5 | -0.8
Cc1cc2cc(CNC(=O)Nc3ccccc3)ccc2n1C | 9.7 | 55.6* | -153.4 | 2200 | -78.2 | 9.7 | -48.2 | -8.0
Cc1ccc(-c2csc(NC(=O)c3ccccc3F)c2C(=O)O)cc1 | -1.3 | 3.5 | 35.0* | 3981 | 20.3 | -0.4 | -4.9 | -7.1
CCCCN(C)C(=O)c1cc2cc3ccc(OC)cc3nc2s1 | 4.1 | 1.0 | -4.1 | 3426 | -6.6 | 0.2 | -1.7 | -0.4
O=C1CC(N2CCN(S(=O)(=O)c3ccccc3F)CC2)C(=O)N1c1ccccc1F (stereo not given) | 3.9 | -0.2 | -9.6 | 3872 | 0.0 | nt | nt | nt
COCC(C)NS(=O)(=O)c1ccc(C(=O)NCCCn2ccc3ccccc32)cc1 (stereo not given) | 1.3 | -0.2 | 15.1 | 3119 | -1.1 | 1.6 | -7.7 | 2.9
COc1ccc(CCCNC(=O)C2(C)Cc3c(-c4ccc(NC(C)=O)cc4)ccnc3O2)cc1 (stereo not given) | nt | -0.1 | -4.4 | 3726 | 4.6 | nt | nt | nt
CC(C)CN1C(=O)NC(NC(=O)c2ccco2)(C(F)(F)F)C1=O (stereo not given) | -6.4 | -0.3 | 4.4 | 2827 | 1.4 | nt | nt | nt
CC1=C(C(=O)OCc2ccccc2)C(c2ccc(C#N)cc2)NC(=O)N1CCCC(=O)O (stereo not given) | 1.9 | -1.2 | -3.9 | 4034 | 1.9 | nt | nt | nt
CC(C)(C)C(=O)c1sc2nc(-c3cccs3)cc(C(F)(F)F)c2c1N | + | 33.9* | 21.8 | 7776 | 34.0* | 24.2 | 11.5 | 9.4
CCCCCn1c(=O)c(C(=O)Nc2ncccc2C)c(O)c2ccccc21 | 6.7 | -4.6 | 38.3* | 4119 | -1.2 | 0.3 | -6.6 | -3.6
CCOCCCN1C(=O)CN(C2CCC(C)CC2)C(=O)C1c1ccc(C)cc1 (stereo not given) | 5.8 | 1.9 | 0.0 | 4028 | 3.8 | nt | nt | nt
Cc1ccc2nc(SCC(=O)O)nc(C)c2c1 | 5.8 | 3.4 | 39.7* | 4380 | 7.0 | -0.9 | -6.5 | -3.9
CC(C)c1ccc(NC(=O)c2cc(-c3cc(F)ccc3OCC3CCCO3)n[nH]2)cc1 (stereo not given) | nt | -0.1 | -7.0 | 3358 | -1.1 | nt | nt | nt
CC1CC(C)CN(C(=O)c2cc3c(=O)n4ccccc4nc3s2)C1 (stereo not given) | 4.6 | 1.5 | 2.8 | 5897 | -1.3 | nt | nt | nt
COc1ccccc1N1CCN(C(=O)c2ccc3c(c2)CCN3S(=O)(=O)c2ccccc2)CC1 | 7.3 | -2.0 | -1.6 | 5963 | 0.6 | nt | nt | nt
Nc1ccn([C@@H]2O[C@H](CNC(=O)[C@@H](N)CSCc3ccccc3)[C@@H](O)[C@H]2O)c(=O)n1 | 1.5 | -0.4 | -4.3 | 3032 | 2.2 | nt | nt | nt
COCCn1c(SCC(=O)NCc2cccs2)nnc1-c1ccc(OC)cc1 | 3.8 | 0.1 | 0.3 | 9387 | -0.4 | nt | nt | nt
CCn1ccnc1CN1CCN(CC=C(C)C)C(CCO)C1 (stereo not given) | -22.2 | 4.5 | 47.9* | 2683 | -1.0 | 0.5 | -3.8 | -0.8
COc1ccccc1CN1C(=O)CN(C2CCCCCC2)C(=O)C1c1ccc(F)cc1 (stereo not given) | 3.1 | 0.7 | 5.1 | 10613 | -1.1 | nt | nt | nt
COc1ccc(CNc2nc3nc(C)c(Cl)c(C)n3n2)cc1 | 4.5 | -2.0 | 14.1 | 4098 | 2.4 | nt | nt | nt
Cc1ccc2nc(NC(=O)CCNS(=O)(=O)c3cccs3)sc2c1 | 4.6 | -0.5 | 9.1 | 10854 | -7.9 | nt | nt | nt
c1csc(CCCN2CCCCC2)c1 | 8.6 | -0.9 | 0.3 | 4394 | -0.6 | nt | nt | nt
SMILES | MazEF act | BoNT A protease | BoNT-F LC inh | Autofluor counter | Anthrax LF inh2 | BoNT-A LC CP1 | BoNTF LC inh 1 | Anthrax LF CP1
Cc1ccc(N(Cc2ccccc2)C(=O)c2cccc(S(=O)(=O)N3CCOCC3)c2)cc1 | 1.6 | -1.7 | 0.4 | 4639 | 2.7 | nt | nt | nt
COc1ccc(C(=O)N(c2c(C)cccc2C)C(COC(C)=O)COC(C)=O)cc1 | nt | -0.4 | -2.5 | 4476 | -1.1 | nt | nt | nt
COC(=O)c1ccc(NC(=O)Cn2c(-c3nonc3N)nc3ccccc32)cc1 | -8.5 | 0.1 | 2.0 | 4947 | -0.2 | nt | nt | nt
Oc1ccc(Br)cc1C=Nc1ccc2c3c(cccc13)CC2 | 11.7 | 33.3* | -4.6 | 3654 | 13.3 | 8.3 | -1.5 | 4.2
CC(C)=CCC[C@H](C)C[C@@H]1Cc2[nH]c(=S)[nH]c(=O)c2[C@@H](c2ccc(F)cc2)O1 | nt | 0.2 | 5.6 | 5657 | 4.8 | nt | nt | nt
C=CCSc1nnc(CCc2ccccc2)n1N | 1.7 | -1.1 | -3.7 | 4599 | 1.6 | nt | nt | nt
O=C(O)c1cccc(C(=O)O)c1 | -3.8 | -0.2 | -5.7 | 5623 | -4.4 | nt | nt | nt
CCOC(=O)c1c(C)[nH]c(C(=O)OCC(=O)c2ccc3c(c2)NC(=O)CO3)c1C | -1.2 | 7.7 | 8.2 | 3799 | -2.3 | nt | nt | nt
CN(C(=S)NC(=O)c1ccccc1)C1CCCCC1 | 4.3 | 0.3 | 1.5 | 5309 | -0.3 | nt | nt | nt
CCc1ccc(OCc2nnc(SCC(=O)Nc3cccc(C(=O)N4CCOCC4)c3)o2)cc1 | 2.3 | 4.8 | 46.0* | 2064 | 0.6 | 1.3 | 0.4 | -0.2
Cc1ccc2nc(SCCC#N)nc(C)c2c1 | 4.1 | 1.0 | 12.9 | 4543 | 1.1 | nt | nt | nt
O=C(NC1CCN(C(=S)Nc2ccccc2Cl)CC1)C1CCCCC1 | 2.2 | -3.3 | 7.1 | 3643 | -5.1 | nt | nt | nt
CCN(CC)C(=O)c1sc2nc(-c3cccs3)cc(-c3ccc(Cl)cc3)c2c1N | -43.7 | 53.4* | 13.8 | 4742 | 39.0* | 16.3 | 1.4 | 12.2
CC(=O)c1cccc(S(=O)(=O)NCCCN2CCOCC2)c1 | 3.0 | -0.8 | 1.4 | 4052 | -3.1 | nt | nt | nt
O=C(NC1CC1)c1nc2c(nnn2Cc2ccccc2Cl)c(=O)[nH]1 | -5.6 | -0.7 | 2.5 | 7900 | 7.5 | nt | nt | nt
CC[C@]12c3[nH]c4ccc(OC)cc4c3CCN1C(=O)C(CC(=O)NCc1ccc(OC)c(OC)c1)C[C@@H]2C(=O)N1CCN(C(=O)C2CC2)CC1 (stereo not given in full) | 1.9 | -0.5 | -0.3 | 4037 | -3.8 | nt | nt | nt
O=C(NCc1ccccc1OC(F)(F)F)C1CCC(=O)N(CCCN2CCOCC2)C1 (stereo not given) | 7.3 | 0.8 | -0.2 | 3387 | 2.0 | nt | nt | nt
c1ccc(CN2C3=NCCN3c3ccccc32)cc1 | 6.4 | -0.5 | -7.0 | 2571 | 1.0 | nt | nt | nt
